# Test results as given in PubChem BioAssay AID2235 (The Scripps Research Institute Molecular Screening Center, 2010).
# Screen size: about 320,000 compounds; about 2,800 (0.88%) were called active. Many of the other results were omitted from the sample, so actives are more common in it than they were. Values without a mark were called inactive.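 The calls were made as follows: active = inhibition above the mean inhibition of all tested compounds plus 3 SD, computed separately for each screening campaign (cut at about 15% in these data); inactive = the rest.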
# Molecular target: Serine/threonine-protein phosphatase PP1-alpha catalytic subunit (Homo sapiens) (UniProt P62136)
# Experiment: PP1-alpha phosphatase inhibitors, primary screen, counter-screen for PP5 inhibitor project, biochemical, fluorescence, OMFP substrate, single point (AID 2235)
# Details: purified PP1alpha, at 6.7 µM, stronger effect = higher value
# Sequence of Serine/threonine-protein phosphatase PP1-alpha catalytic subunit (Homo sapiens) (P62136 whole entry, looked up): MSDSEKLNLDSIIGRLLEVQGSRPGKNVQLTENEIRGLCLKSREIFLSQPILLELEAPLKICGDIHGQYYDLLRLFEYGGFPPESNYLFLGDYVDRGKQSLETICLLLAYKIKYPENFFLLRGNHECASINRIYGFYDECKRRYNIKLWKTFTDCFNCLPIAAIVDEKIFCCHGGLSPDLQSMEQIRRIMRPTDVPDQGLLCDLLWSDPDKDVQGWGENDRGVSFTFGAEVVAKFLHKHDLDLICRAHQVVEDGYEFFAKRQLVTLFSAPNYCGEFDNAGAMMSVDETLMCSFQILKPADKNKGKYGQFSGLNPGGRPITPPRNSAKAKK
row,Structure (SMILES),inhibition
1,Cc1ccc(P(=S)(c2ccc(C)o2)N2CCOCC2)o1,3.58%
2,CC(C)Nc1nc(Cl)nc(NC(C)C)n1,-5.49%
3,Cc1ccc(C2CN(C)CC2C(=O)c2ccc(F)cc2)cc1 (stereo not given),-2.93%
4,O=C(O)c1ccccc1NC(=O)C1C2CCC(O2)C1C(=O)O (stereo not given),33.1% (active)
5,O=c1[nH]c(CN2CC=C(c3ccccc3)CC2)nc2scc(-c3cccs3)c12,18.9% (active)
6,CCOP(=O)(OCC)C(NC(=O)c1ccc(C)cc1)C(Cl)(Cl)Cl (stereo not given),-1.96%
7,CCOP(=O)(OCC)C(O)c1ccc(OC)cc1OC (stereo not given),47.2% (active)
8,COCc1cc(OC(=O)N(C)C)nc(-c2ccc(C)c(Cl)c2)n1,-1.37%
9,COC(=O)C1=C(c2cc3ccccc3o2)C[C@@H]2CC[C@H]1N2C(=O)NC1CCCCC1,-1%
10,Cc1ccc(Cn2c(C)c3cnn(CC(=O)N4CCC5(CC4)OCCO5)c(=O)c3c2C)cc1,10.3%
11,COC(=O)C1=C(c2cccc(OCc3ccccc3)c2)C[C@@H]2CC[C@H]1N2C(=O)NNCc1ccccc1,7.24%
12,CCOP(=O)(OCC)C(NC(=O)c1ccc(OC)cc1)C(Cl)(Cl)Cl (stereo not given),0.9%
13,CC(=O)Nc1ccc(C(=O)C(Cc2ccccc2)N(C)C)cc1 (stereo not given),-0.99%
14,Cc1ccc(-c2nn(CCC#N)cc2C(=O)O)cc1C,0.33%
15,CNC(=O)Nc1ccc(C(O)(C(=O)OC)C(F)(F)F)cc1 (stereo not given),1.95%
